According to the supplement of paper PMC11732987, “Enantioselective OTUD7B fragment discovery through chemoproteomics screening and high-throughput optimisation” (Communications Chemistry, 2025):

Tests used:
[1] = molecular target: T1, USP38 (UniProt Q8NB14); test: log2 ratio of Biotin-Ahx-Ub-VS probe labelling (compound/DMSO); higher = less target engagement, active = hit call of the paper (q ≤ 0.05, log2 ratio ≤ -1); details: treatment time: 3 h
T1 sequence (whole entry): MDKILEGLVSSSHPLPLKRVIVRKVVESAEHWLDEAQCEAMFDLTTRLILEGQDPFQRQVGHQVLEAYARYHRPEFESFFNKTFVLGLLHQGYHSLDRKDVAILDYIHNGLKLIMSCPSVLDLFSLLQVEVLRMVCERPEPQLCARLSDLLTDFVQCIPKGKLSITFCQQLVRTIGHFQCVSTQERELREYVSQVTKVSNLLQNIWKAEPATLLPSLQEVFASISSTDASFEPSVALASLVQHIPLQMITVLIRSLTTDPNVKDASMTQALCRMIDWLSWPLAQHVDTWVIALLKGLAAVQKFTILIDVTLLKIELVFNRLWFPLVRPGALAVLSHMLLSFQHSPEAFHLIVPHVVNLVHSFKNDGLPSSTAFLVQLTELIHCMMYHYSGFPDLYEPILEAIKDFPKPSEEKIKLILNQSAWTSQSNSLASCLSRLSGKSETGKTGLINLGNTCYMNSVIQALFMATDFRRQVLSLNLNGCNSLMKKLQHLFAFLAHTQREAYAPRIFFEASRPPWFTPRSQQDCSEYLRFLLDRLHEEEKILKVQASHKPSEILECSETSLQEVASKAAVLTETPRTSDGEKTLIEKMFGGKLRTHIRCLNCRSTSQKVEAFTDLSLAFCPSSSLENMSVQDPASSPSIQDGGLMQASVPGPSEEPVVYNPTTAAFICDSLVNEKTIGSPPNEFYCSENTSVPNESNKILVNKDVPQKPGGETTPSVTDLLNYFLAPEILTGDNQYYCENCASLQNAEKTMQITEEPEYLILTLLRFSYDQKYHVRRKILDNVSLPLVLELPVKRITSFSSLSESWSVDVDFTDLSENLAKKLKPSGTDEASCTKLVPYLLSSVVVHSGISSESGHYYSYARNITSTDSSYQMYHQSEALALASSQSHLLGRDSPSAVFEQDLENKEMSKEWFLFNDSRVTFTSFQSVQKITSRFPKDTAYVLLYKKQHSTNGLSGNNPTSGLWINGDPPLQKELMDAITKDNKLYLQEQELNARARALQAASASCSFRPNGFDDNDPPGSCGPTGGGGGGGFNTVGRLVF
Outline: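 Average ratios of compound to vehicle were obtained by unpaired t-test. Beforehand, 495 µg samples of HEK293T lysate in buffer with protease inhibitors were treated in triplicate with compound over a concentration series or vehicle for 3 h, then with 0.5 µM final Biotin-Ahx-Ub-VS for 1 h. Labelled deubiquitinases were NeutrAvidin-enriched, digested and quantified label-free by diaPASEF LC-MS/MS in Spectronaut, normalised to the global median. Values are log2 and cover proteins with at least two unique peptides.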

[2] = molecular target: T2, ALG13 (UniProt Q9NP73); test: log2 ratio of Biotin-Ahx-Ub-VS probe labelling (fragment/DMSO); higher = less target engagement (more negative = stronger competition), active = hit call of the paper (q ≤ 0.05, log2 ratio ≤ -1); details: compound concentration: 200 uM; treatment time: 3 h
T2 sequence (whole entry): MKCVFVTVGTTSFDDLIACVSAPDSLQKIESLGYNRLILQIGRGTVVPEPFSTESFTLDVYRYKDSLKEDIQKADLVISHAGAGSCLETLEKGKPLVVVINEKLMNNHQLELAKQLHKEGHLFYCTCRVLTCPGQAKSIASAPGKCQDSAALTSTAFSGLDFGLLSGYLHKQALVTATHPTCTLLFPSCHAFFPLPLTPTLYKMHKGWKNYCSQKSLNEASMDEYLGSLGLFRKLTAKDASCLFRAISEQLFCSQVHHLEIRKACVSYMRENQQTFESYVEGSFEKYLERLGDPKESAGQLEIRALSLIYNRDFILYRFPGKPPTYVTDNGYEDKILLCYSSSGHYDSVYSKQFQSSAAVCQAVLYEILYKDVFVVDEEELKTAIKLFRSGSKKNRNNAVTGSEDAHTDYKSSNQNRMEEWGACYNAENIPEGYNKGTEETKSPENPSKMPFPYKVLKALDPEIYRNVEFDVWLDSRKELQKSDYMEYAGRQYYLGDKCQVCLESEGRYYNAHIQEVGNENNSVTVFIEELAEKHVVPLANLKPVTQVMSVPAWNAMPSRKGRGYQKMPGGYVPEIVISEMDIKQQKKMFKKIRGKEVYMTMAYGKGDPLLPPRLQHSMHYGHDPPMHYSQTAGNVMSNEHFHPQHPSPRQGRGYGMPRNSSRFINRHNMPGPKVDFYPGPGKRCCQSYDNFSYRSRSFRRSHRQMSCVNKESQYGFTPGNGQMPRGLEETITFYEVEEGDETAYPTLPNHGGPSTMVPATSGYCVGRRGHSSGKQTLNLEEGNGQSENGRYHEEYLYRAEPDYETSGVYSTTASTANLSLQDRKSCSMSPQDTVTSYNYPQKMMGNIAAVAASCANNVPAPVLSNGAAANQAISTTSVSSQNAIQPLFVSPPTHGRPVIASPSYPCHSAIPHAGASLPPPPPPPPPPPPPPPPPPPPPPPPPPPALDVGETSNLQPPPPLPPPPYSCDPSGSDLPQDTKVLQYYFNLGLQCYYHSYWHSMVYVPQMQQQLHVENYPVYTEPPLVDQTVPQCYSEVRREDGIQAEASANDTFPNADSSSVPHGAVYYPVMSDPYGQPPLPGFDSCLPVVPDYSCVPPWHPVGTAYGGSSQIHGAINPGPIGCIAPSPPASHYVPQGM
Outline: (§1)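 The table lists average log2 ratios of fragment over vehicle, from an unpaired t-test on global-median-normalised Spectronaut label-free quantities. Proteins with ≥2 unique peptides were used. Samples were HEK293T lysate (495 µg) treated in triplicate with fragment at 200 µM or vehicle for 3 h, then with Biotin-Ahx-Ub-VS (0.5 µM final) for 1 h, with labelled DUBs NeutrAvidin-enriched and run by diaPASEF LC-MS/MS.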

[3] = molecular target: ATXN3 (UniProt P54252); test: as above; details: compound concentration: 200 uM; treatment time: 3 h
Chain of ATXN3 (P54252 whole entry): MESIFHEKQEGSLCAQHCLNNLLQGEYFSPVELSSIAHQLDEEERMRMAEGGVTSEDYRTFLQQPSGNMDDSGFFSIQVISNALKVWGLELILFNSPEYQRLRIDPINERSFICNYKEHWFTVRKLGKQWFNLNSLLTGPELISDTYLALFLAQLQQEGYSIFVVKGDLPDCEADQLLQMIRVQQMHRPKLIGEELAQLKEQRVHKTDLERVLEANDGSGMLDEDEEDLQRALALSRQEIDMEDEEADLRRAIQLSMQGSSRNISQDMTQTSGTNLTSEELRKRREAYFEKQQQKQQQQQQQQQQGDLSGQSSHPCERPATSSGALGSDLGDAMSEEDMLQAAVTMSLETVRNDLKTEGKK
Outline: as §1

[4] = molecular target: T3, BAP1 (UniProt Q92560); test: as above; details: compound concentration: 200 uM; treatment time: 3 h
T3 sequence (whole entry): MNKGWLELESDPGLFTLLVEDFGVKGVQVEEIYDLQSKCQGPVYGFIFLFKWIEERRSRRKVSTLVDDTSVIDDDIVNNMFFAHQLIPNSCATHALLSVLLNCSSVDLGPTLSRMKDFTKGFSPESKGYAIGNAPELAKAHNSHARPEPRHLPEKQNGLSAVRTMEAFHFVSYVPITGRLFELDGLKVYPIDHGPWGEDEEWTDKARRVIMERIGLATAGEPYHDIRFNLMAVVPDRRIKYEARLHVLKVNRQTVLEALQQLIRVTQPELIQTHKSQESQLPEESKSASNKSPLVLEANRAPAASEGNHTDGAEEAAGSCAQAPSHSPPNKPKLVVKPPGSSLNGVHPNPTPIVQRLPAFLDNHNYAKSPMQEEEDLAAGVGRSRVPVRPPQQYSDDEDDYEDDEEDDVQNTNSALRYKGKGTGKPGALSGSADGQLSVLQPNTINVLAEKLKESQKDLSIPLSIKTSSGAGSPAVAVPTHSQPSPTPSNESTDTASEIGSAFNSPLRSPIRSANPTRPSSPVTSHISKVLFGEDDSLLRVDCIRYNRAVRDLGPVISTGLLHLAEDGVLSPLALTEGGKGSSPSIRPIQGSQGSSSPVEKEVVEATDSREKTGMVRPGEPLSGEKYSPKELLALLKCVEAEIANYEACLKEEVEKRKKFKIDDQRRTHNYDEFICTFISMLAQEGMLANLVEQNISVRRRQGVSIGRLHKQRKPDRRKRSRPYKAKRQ
Outline: as §1

[5] = molecular target: EIF3F (UniProt O00303); test: as above; details: compound concentration: 200 uM; treatment time: 3 h
Chain of EIF3F (O00303 whole entry): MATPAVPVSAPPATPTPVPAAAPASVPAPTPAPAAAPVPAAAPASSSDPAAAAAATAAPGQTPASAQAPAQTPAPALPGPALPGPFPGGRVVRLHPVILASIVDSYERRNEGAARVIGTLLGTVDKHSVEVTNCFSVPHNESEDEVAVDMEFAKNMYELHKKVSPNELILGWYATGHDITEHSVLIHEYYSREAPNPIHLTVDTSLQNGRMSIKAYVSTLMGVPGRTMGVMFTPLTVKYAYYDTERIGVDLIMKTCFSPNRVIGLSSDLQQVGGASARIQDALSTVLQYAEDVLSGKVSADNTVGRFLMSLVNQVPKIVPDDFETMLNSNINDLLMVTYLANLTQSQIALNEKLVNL
Outline: as §1

[6] = molecular target: EIF3H (UniProt O15372); test: as above; details: compound concentration: 200 uM; treatment time: 3 h
Chain of EIF3H (O15372 whole entry): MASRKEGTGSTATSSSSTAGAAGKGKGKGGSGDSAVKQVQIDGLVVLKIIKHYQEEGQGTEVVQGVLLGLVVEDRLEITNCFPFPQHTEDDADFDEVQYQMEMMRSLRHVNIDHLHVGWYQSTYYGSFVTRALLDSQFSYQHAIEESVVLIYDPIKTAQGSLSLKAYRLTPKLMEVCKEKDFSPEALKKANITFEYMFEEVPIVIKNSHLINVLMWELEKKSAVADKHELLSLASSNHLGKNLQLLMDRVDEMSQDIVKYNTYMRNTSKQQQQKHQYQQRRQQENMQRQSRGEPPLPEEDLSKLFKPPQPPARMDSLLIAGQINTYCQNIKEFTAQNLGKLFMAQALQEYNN
Outline: as §1

[7] = molecular target: T4, FAM105A (UniProt Q9NUU6); test: as above; details: compound concentration: 200 uM; treatment time: 3 h
T4 sequence (whole entry): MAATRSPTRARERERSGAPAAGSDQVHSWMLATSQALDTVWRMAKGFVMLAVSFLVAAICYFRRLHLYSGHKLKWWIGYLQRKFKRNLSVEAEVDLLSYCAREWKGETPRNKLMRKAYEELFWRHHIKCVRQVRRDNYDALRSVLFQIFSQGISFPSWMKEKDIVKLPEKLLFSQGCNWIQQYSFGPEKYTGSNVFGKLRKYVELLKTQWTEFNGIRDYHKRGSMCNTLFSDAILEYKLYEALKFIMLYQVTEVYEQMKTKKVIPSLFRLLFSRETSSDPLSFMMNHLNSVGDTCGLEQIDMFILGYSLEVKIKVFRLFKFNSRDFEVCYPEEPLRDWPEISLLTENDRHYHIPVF
Outline: as §1

[8] = molecular target: OTUB1 (UniProt Q96FW1); test: as above; details: compound concentration: 200 uM; treatment time: 3 h
Chain of OTUB1 (Q96FW1 whole entry): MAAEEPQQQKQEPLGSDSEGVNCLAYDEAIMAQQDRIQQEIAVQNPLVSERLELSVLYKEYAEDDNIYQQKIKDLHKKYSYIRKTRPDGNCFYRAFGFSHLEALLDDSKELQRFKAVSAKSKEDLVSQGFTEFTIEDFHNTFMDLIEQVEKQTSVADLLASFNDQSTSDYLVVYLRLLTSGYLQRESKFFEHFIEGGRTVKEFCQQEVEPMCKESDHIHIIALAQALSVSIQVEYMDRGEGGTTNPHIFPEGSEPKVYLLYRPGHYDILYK
Outline: as §1

[9] = molecular target: T5, OTUD4 (UniProt Q01804); test: as above; details: compound concentration: 200 uM; treatment time: 3 h
T5 sequence (whole entry): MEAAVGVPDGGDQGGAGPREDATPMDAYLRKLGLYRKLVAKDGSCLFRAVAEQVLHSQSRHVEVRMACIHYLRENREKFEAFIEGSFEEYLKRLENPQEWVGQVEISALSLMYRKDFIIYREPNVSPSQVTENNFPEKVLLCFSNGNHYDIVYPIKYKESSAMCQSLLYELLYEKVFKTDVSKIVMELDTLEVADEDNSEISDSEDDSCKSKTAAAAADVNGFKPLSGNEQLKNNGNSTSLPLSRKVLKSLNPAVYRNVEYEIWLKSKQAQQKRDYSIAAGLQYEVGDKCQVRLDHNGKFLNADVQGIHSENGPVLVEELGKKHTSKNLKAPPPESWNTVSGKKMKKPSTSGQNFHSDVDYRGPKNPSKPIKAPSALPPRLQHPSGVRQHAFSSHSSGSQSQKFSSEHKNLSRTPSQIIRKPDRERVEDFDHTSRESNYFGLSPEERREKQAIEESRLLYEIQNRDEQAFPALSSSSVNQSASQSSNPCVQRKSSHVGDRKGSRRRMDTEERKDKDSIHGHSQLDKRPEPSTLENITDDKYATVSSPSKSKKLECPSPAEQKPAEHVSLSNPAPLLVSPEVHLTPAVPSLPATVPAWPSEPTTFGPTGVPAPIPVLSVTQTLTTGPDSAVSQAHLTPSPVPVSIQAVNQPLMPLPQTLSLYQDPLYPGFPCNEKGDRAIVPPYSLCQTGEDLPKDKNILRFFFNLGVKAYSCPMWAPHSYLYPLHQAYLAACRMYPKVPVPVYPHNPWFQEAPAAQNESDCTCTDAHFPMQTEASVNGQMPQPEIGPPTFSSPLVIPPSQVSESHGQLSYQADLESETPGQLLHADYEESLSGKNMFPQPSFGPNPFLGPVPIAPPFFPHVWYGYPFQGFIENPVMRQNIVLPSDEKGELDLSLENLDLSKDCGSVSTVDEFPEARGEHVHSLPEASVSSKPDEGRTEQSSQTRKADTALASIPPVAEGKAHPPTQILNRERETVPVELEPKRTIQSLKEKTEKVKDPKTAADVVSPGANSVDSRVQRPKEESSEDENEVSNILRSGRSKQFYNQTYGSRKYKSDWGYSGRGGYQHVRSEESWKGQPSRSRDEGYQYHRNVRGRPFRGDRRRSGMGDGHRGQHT
Outline: as §1

[10] = molecular target: T6, OTUD5 (UniProt Q96G74); test: as above; details: compound concentration: 200 uM; treatment time: 3 h
T6 sequence (whole entry): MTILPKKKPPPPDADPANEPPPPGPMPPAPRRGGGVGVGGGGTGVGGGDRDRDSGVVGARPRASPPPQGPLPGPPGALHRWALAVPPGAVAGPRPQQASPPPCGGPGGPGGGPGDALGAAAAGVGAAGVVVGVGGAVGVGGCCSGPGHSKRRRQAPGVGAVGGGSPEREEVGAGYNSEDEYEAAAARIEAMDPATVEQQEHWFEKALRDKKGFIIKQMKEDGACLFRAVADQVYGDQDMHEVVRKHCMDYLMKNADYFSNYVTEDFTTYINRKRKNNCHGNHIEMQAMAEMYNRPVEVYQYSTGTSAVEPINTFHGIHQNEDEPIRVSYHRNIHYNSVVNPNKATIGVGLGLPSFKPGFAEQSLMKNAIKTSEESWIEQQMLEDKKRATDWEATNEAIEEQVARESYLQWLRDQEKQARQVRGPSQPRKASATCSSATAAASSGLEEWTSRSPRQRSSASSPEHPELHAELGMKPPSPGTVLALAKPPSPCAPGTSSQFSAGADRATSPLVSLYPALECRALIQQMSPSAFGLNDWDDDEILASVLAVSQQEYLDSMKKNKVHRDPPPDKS
Outline: as §1

Measured: log2 ratio of Biotin-Ahx-Ub-VS probe labelling

O=C(CCl)N[C@H]1CCCc2ccccc21
inactive: [1]; compound concentration: 0.78uM -0.147 | [1]; compound concentration: 1.56uM -0.192 | [1]; compound concentration: 3.13uM -0.169 | [1]; compound concentration: 6.25uM -0.0221 | [1]; compound concentration: 12.5uM -0.0585 | [1]; compound concentration: 25uM -0.166 | [1]; compound concentration: 50uM -0.069 | [1]; compound concentration: 100uM -0.102 | [1]; compound concentration: 200uM -0.211

CC1CCc2onc(CNC(=O)CCl)c2C1 (stereo not drawn)
active: [4] -1.22
inactive: [2] 0.206 | [3] 0.065 | [5] -0.165 | [6] -0.00651 | [7] 0.123 | [8] 0.048 | [9] -0.0637 | [10] 0.0465
